Data from PMC5540273 (PLoS ONE, 2017).

system: ABL2; conditions: concentration: 1 μM, replicates: in singlicate; n = 1
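Note: KINOMEscan kinase panel screen.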

SMILES	%Inh [%]
C[C@@H](Oc1cc(-n2cnc3cc(-c4ccnc(NCCS(C)(=O)=O)c4)ccc32)sc1C(N)=O)c1ccccc1Cl [GSK907232]	30
CN1CCN(Cc2cccc(-c3ccc4c(Nc5ccc(Oc6ccccc6)cc5)ccnc4c3)c2)CC1 [GW578342]	23
Cc1ccc(S(=O)(=O)Nc2ccc(Nc3nccc(Nc4cccc5[nH]ncc45)n3)cc2)cc1 [GSK581271]	64

system: ACVR1B; conditions: concentration: 1 μM, replicates: in singlicate; n = 1

SMILES	%Inh [%]
Cl.c1ccc(-c2ccc3c(Nc4ccc5[nH]ccc5c4)ccnc3c2)nc1 [GW440138]	0
Nc1n[nH]c2cnc(-c3ccccc3)cc12 [SB-642124]	0
CN(C)Cc1ccc(-c2ccc3c(Nc4ccc(Oc5ccccn5)cc4)ccnc3c2)o1 [GW567148]	0
CC(C)(C)c1ccc2nccc(Nc3cccc(O)c3)c2c1 [GW856795]	0
O=c1[nH]cc(-c2ccc(N3CCOCC3)cc2)c2sc(-c3cn[nH]c3)cc12 [GSK2276055]	0
O=C(Nc1n[nH]c2cc(-c3ccoc3)ccc12)C1CC1 [SB-738481]	0
CC(=O)N1CCN(c2ccc(Nc3nccc(-c4sc(C(C)C)nc4-c4cccc(NS(=O)(=O)c5cccc(Cl)c5)c4)n3)cn2)CC1 [GSK1660437]	70
COc1cc2c(cc1OCCN1CCNCC1)ncc1c3ccc(C#N)cc3[nH]c21	0
CNC(=O)c1ccccc1Nc1nc(Nc2ccc(N3CCOCC3)cc2)ncc1Cl.Cl [GSK1576028]	85
Oc1cc(Nc2ccnc3cc(I)ccc23)ccc1F [GW552771]	54
COc1cccc(C2=C(Nc3ccc(Cl)c(C(=O)O)c3)C(=O)NC2=O)c1 [SB-390769]	0
O=C(Nc1cccc(-c2nn3ccccc3c2-c2ccnc(Nc3cccc(F)c3)n2)c1)c1c(F)ccc(F)c1Cl [GSK357952]	0
O=C(Nc1cccc(Oc2ccc3nc(NC(=O)C4CC4)cn3n2)c1)c1ccccc1C(F)(F)F	0
CSc1cccc2c(-c3ccncn3)c(-c3ccc(F)cc3)nn12 [GW514786]	43
Cn1cc(-c2[nH]c3cc(NC(=O)[C@H](N)C4CCCCC4)cc4c3c2C=NNC4=O)cn1	3
COc1ccc(CNC(=O)NC2CCN(c3ccnc(Nc4ccc(F)cc4)n3)CC2)cc1 [GSK1379788]	0
COc1cccc(NC(=O)NC2CCN(c3ccnc(Nc4cc(OC)c(OC)c(OC)c4)n3)C2)c1 (stereo not shown) [GSK1379763]	0
O=C(Nc1n[nH]c2nc(-c3ccc(O)cc3)ccc12)C1CC1 [SB-710363]	0
CN1CCN(CCCNc2nccc(-c3c(-c4ccc(F)cc4)nn4cc(C(F)(F)F)ccc34)n2)CC1 [GW621581]	83

SMILES	%Inh [%]
c1ccc(-c2n[nH]cc2Nc2ccnc3ccccc23)nc1 [GW694077]	0
CCc1ccc(-c2ccc3c(c2)-c2c(cnn2C)S(=O)(=O)N3C)cc1	14
NCCCC(NC(=O)c1cc(Br)c(-c2ccnc3[nH]ccc23)s1)c1ccccc1.O=C(O)C(F)(F)F.O=C(O)C(F)(F)F (stereo not shown) [GSK1287544]	0
Nc1ncc(-c2cccnc2)c2scc(-c3ccc4c(c3)CCN4C(=O)Cc3ccccc3)c12 [GSK683281]	0
Cl.c1ccc(-c2ccc3c(Nc4ccc5[nH]ncc5c4)ccnc3c2)nc1 [GW440137]	1
Cc1ccc(C)c(NC(=O)NC2CCN(c3ccnc(Nc4ccc(F)cc4)n3)C2)c1 (stereo not shown) [GSK1379720]	0
COc1cc(Nc2nccc(-c3c(-c4cccc(NC(=O)c5c(F)cccc5F)c4)nn4ccccc34)n2)cc(OC)c1OC [GSK323521]	19
Fc1ccc(-c2ncn(C3CCNCC3)c2-c2ccnc(Oc3ccc(-c4ccccc4)cc3)n2)cc1 [SB-245391]	72
COc1cc(Nc2ncc3c(C)nc(-c4cc5ccccc5[nH]4)n3n2)cc(OC)c1OC [GW869516]	8
Clc1ccc(-c2nn3ncccc3c2-c2ccnc(Nc3ccc4c(c3)OCCO4)n2)cc1 [GW829116]	28
c1ccc(-c2cnc3nccnn23)cc1 [AH20685]	0
O=C(Nc1ccccc1F)NC1CCN(c2ccnc(Nc3ccc(F)cc3)n2)CC1 [GSK1379800]	0
Cc1occc1-c1ncc(OC[C@@H](N)Cc2c[nH]c3ccccc23)cc1-c1ccc2[nH]nc(C)c2c1.O=C(O)C(F)(F)F [GSK682037]	8
C[C@@H]1CC[C@@H](C(=O)Nc2ccccc2)CN1c1cc(-c2ccc3c(N)n[nH]c3c2)nc(N)n1 [GSK2286062]	0
COc1cc(Nc2nccc(-c3c(-c4cccc(NC(=O)c5c(F)cccc5F)c4)nn4ncccc34)n2)cc(OC)c1OC [GSK327238]	14
C[C@@H](Oc1cc(-n2cnc3cc(-c4ccnc(NCCS(C)(=O)=O)c4)ccc32)sc1C(N)=O)c1ccccc1Cl [GSK907232]	0
CN1CCN(Cc2cccc(-c3ccc4c(Nc5ccc(Oc6ccccc6)cc5)ccnc4c3)c2)CC1 [GW578342]	0
Cc1ccc(S(=O)(=O)Nc2ccc(Nc3nccc(Nc4cccc5[nH]ncc45)n3)cc2)cc1 [GSK581271]	8
